The text below walks through data of PubChem BioAssay.

Structures are written as SMILES.

The target of this assay is E3 ubiquitin-protein ligase XIAP (Homo sapiens) (UniProt P98170). The assay can be described thus: small molecules binding XIAP protein – biophysical, small-molecule microarray, fluorescence 635 nm, primary screen (AID 1181).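 Further: score merges 667 nm emission and signal to noise over triplicate slides.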 The settings on record: higher = more signal.
E3 ubiquitin-protein ligase XIAP (Homo sapiens), sequence (P98170 whole entry, looked up): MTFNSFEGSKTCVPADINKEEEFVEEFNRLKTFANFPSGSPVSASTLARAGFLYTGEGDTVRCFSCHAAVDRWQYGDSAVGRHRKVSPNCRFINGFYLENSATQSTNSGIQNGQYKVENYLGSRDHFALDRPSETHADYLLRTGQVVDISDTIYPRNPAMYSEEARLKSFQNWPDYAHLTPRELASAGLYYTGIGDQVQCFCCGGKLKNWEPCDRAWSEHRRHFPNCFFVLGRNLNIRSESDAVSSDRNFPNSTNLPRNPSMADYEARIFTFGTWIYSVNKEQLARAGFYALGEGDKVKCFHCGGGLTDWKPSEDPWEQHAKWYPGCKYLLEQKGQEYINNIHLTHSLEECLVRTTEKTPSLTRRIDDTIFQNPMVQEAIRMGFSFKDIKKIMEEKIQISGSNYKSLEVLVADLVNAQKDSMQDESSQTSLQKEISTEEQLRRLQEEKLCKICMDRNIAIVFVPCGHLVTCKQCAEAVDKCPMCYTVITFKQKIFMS
In turn, `COC(=O)[C@@]1(Cc2ccc(F)cc2)[C@H]2c3cc(C(=O)N(C)C)n(Cc4ccc(O)c(OC)c4)c3C[C@H]2CN1C(=O)c1ccccc1` yielded a composite z-score of 0.0812. `CO[C@H]1O[C@H](CO)[C@@H](OC(=O)Nc2cccc(F)c2)[C@H](OC(=O)Nc2ccccc2-c2ccccc2)[C@H]1OC(=O)Nc1ccccc1-c1ccccc1`: the composite z-score was -0.0925.

Compound `C=C(CCCC)/C(=C/C[C@H](OC(C)=O)c1ccc(OCCO)cc1)c1cc(C(=O)OC)ccc1OC` came in with a composite z-score of 0.0977. `COCCCNC(=O)[C@@]1(Sc2ccc(C)cc2)CC(=O)N(Cc2ccccc2Cl)[C@@H]1c1ccc(CO)cc1I` displayed a composite z-score of -0.138. As to `COc1cccc(/C=C(\C#N)C(=O)Nc2c(C)n(C)n(-c3ccccc3)c2=O)c1`, the composite z-score amounted to 0.0775. Consider `CS(=O)(=O)CCOC(=O)C1=CC(CCCO)=CC(C2CC2)N(Cc2cccc(OC(F)(F)F)c2)C=C1C(=O)OCCS(C)(=O)=O` (stereo not given), for which the composite z-score stood at 0.0363. Take `COc1ccc(C#Cc2ccc3c(c2)[C@]2(C(=O)N3)[C@H](C(=O)Nc3nc4ccccc4s3)[C@H]3C(=O)O[C@H](c4ccccc4)[C@H](c4ccccc4)N3[C@@H]2c2ccccc2OCCO)cc1`: the composite z-score was 0.0507. `C=C[C@@H](C)[C@@H](OC(=O)Nc1ccc(SC)cc1)c1ccc(OCCO)cc1`: the composite z-score is 0.0879. In the case of `CC(=O)N1CC(C(O)C2C=CC3C(=O)NC(=O)C3N2Nc2ccc(Cl)cc2Cl)c2ccccc21` (stereo not given) it was 0.277; in that of `CC(C)C[C@@H]1NC(=O)[C@H]2C[C@@H](C(=O)NCCCCCN)[C@@H](c3cccc(OCCO)c3)N2C1=O`, -0.198; in that of `C=C(/C(=C/C[C@@H](OC(C)=O)c1ccc(CO)o1)c1cc(C(=O)OC)ccc1OC)C(C)C`, 0.146. `O=C1OCC=C[C@H]2OC34C=CCN(c5ccc6ccccc6c5)C(=O)[C@H]3N(CCCCCO)C(=O)[C@@H]4[C@@H]12` (stereo not given in full) came in with a composite z-score of -0.0286. `COC(=O)[C@@]1(Cc2ccccc2)[C@H]2c3cc(C(=O)N4CCCC4)n(CCSCCO)c3C[C@H]2CN1C(=O)c1ccccc1` registered a composite z-score of 0.361. On to `NC(=O)[C@@H]1[C@H]2C(=O)O[C@H](c3ccccc3)[C@H](c3ccccc3)N2[C@H](c2ccc(OCCO)cc2)[C@@]12C(=O)Nc1ccc(C#CCCO)cc12`, for which the composite z-score amounted to 0.216. `[N-]=[N+]=Nc1ccccc1C[C@]1(C(=O)NCc2ccccc2)COC(c2ccc(OCCCO)cc2)=N1` yielded a composite z-score of 0.212. Compound `CN1C(=O)[C@@]2(Cc3ccccc3)N=C(c3ccc(OCCCO)cc3)O[C@H]2c2ccccc21` yielded a composite z-score of 0.283. As for `CCOC(=O)C[C@H]1[C@H](OC(=O)c2ccccc2-c2ccccc2)[C@@H](NC(=O)c2ccc3ccccc3n2)c2cc(OCCCO)ccc2N1C(=O)c1ccccc1`, the composite z-score turned out to be 0.0153. `Nc1cc(Br)ccc1C(=O)O` came in with a composite z-score of 0.0837. In the case of `C=C(COC)C(=O)CC[C@@H](OC(=O)c1cccnc1)c1ccccc1OCCO`, the composite z-score was -0.0663. In turn, `CCOC(=O)C1=C[C@@H](c2ccccc2)N(S(=O)(=O)c2ccc(C)cc2)[C@H]1c1ccccc1` showed a composite z-score of 0.125. As for `CC(C)c1ccc(NN2C(C(O)Cc3ccccc3)C=CC3C(=O)N(c4ccccc4)C(=O)C32)cc1` (stereo not given), the figure is 0.0989; as for `C=CCC(OC(C)=O)[C@@H]1[C@@H](N(Cc2ccc(-c3cccc(C(F)(F)F)c3)o2)C(=O)Cc2ccc(OC)cc2)c2cc(OCCCO)ccc2N1C(=O)Cc1ccc2ccccc2c1` (stereo not given in full), -0.0286.

For the compound `COCCOC(=O)N1C(=O)[C@@]2(c3cc(C#CCNC(N)=O)ccc31)[C@H](c1ccc(O)cc1)N1[C@H](c3ccccc3)[C@H](c3ccccc3)OC(=O)[C@H]1[C@@H]2C(N)=O`, the composite z-score came out at 0.0372. For `C=CC1c2cc(O)c(OC)cc2CCN1Cc1ccc([N+](=O)[O-])o1` (stereo not given), the composite z-score came to 0.188. Turning to `CC(=O)n1cc(C(O)C2C=CC3C(=O)N(c4ccccc4)C(=O)C3N2Nc2ccc(C(C)C)cc2)c2ccccc21` (stereo not given), the composite z-score was found to be 0.0072.

For the compound `CO[C@H]1O[C@H](CO)[C@@H](OC(=O)c2ccc(Br)cc2)[C@@H]2OC(=O)[C@H](Cc3ccccc3)C/C=C/C[C@@H](Cc3ccccc3)C(=O)O[C@@H]12`, the composite z-score was found to be 0.154. On to `CN(C)CCCC[C@@H]1NC(=O)[C@@H]2C[C@H](C(=O)O)[C@H](c3cccc(OCCO)c3)N2C1=O`, for which the composite z-score was -0.0398. In the case of `CCCCCCCCCCC(O)C1C=CC2C(=O)N(c3ccccc3)C(=O)C2N1Nc1ccccc1F` (stereo not given) it was 0.174; in that of `C=CCOC(=O)[C@H]1[C@@H]2C(=O)O[C@@H](c3ccccc3)[C@@H](c3ccccc3)N2[C@@H](c2ccc(OCCOC(=O)[C@H]3C[C@H]4C(=O)N[C@@H](CCCCNC(C)=O)C(=O)N4[C@H]3c3cccc(OCCO)c3)cc2)[C@]12C(=O)Nc1ccc(I)cc12`, -0.0228; in that of `Cc1ccc(F)cc1S(=O)(=O)N[C@@H]1CCN(Cc2cccc3[nH]ccc23)C1`, -0.02. Regarding `CC(C)C(=C=CC[C@@H](O)c1cccc(OCCO)c1)C[C@@H](O)c1ccccn1`, the composite z-score was 0.127.

Regarding `[N-]=[N+]=NCc1ccccc1[C@H]1OC(c2ccc(OCCCO)cc2)=N[C@@]1(Cc1ccccc1)C(=O)NCCN1CCOCC1`, the composite z-score turned out to be 0.785. `C=CC[C@H](OC(=O)Nc1ccc(SC)cc1)c1ccc(OCCO)cc1` displayed a composite z-score of 0.0264. `CN(C)C(=O)[C@@]1(Cc2ccccc2)COC(c2ccc(OCCCO)cc2)=N1` came in with a composite z-score of 0.521. `NC(=O)[C@H]1[C@@H]2C(=O)O[C@@H](c3ccccc3)[C@@H](c3ccccc3)N2[C@@H](c2ccc(O)cc2)[C@]12C(=O)Nc1ccc(C#CC3=CCCCC3)cc12` registered a composite z-score of -0.0773.
